Screens: PubChem BioAssay, several laboratories
Kir21 block: blocks the mouse Kir2.1 inward-rectifier potassium channel; B-score at 10 µM; HEK293-Kir2.1, FluxOR thallium flux fluorescence; stronger effect = lower value; 0.85% of 310,000 active; P35561;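 active means fluorescence ratio B-score at or below minus 3 SD of library scores, with starting-brightness B-score within 2 SD, cut at about -4.2 in these data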;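 further: channel flux triggered by added potassium and thallium sulfate stimulus; B-score of peak minus minimum fluorescence over baseline after thallium stimulus; more negative B-score means stronger Kir2.1 block with less thallium influx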
Target sequence (P35561 whole entry, looked up): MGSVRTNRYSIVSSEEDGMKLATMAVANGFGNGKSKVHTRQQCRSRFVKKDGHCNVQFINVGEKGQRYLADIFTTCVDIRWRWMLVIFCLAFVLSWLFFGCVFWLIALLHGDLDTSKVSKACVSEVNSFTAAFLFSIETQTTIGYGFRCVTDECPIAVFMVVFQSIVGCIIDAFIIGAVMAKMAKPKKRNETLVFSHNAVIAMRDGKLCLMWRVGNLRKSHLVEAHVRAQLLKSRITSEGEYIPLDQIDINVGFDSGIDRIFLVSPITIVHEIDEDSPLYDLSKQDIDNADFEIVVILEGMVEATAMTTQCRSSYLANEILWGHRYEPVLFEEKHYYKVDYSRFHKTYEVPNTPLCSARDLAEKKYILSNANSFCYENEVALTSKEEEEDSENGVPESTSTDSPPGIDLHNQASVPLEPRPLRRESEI
CHT allo act: human CHT allosteric activation. CHT-expressing cells, membrane potential dye, choline EC20; stronger effect = higher value; LV-AA mutant CHT in HEK293 cells. 0.49% of 310,000 active. B-score at 10 µM. AID 488977. Q9GZV3;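 active means initial fluorescence not abnormally high and integrated response B-score, plate-corrected, over 3 SD above library mean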
CHT block: inhibits the human high affinity choline transporter; CHT-expressing cells, membrane potential dye, choline response; stronger effect = lower value; B-score at 10 µM; 0.86% of 310,000 active;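 active means B-score over 3 SD under the library average, and starting fluorescence ratio not unusually high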;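 further: choline stimulus applied at its EC90 after an EC20 pre-addition; B-score computed on integrated fluorescence ratio after choline addition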
H9c2 TAG inh: reduces triacylglycerol accumulation in H9c2 cells; 0.66% of 230,000 active; Nile Red lipid (TAG) fluorescence; cells loaded with 200 µM oleic acid; inhibition, % at 12.5 µM; AID 651582;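 active means pattern-corrected inhibition of lipid staining of at least 50% with the nuclear-stain viability signal not falling by more than 50%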;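 further: 0% = DMSO wells and 100% = triacsin C control wells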
CHT activ conf: confirmation of human choline transporter (CHT) activators. shares compounds with CHT allo act. CHT-expressing cells, membrane potential dye fluorescence (FDSS); % of choline EC20–EC90 response window; HEK293 expressing CHT LV-AA mutant; choline added at its EC20. activation, % at 10 µM. 91% of 2,500 active. AID 504833;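 active means primary screen active, with duplicate mean activation above negative control mean plus 3 SD, cut at about 11% in these data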
HEK293 MP dye: counter-screen for CHT activators: effect in parental HEK293 cells; shares compounds with CHT allo act; membrane potential dye fluorescence (FDSS); measured after EC20 choline addition; ratio readout change at 10 µM, hits read low; 62% of 2,500 active; AID 623908;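 active means duplicate-averaged ratio beyond 3 SD from buffer wells, up or down, though filed actives are nearly all decreases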
Numbers without * were called inactive. An excerpt weighted towards active compounds, which were near 2% of everything screened.

How did CCCCc1n(CC(=O)c2ccc(Cl)cc2)c2ccccc2[n+]1C do in these assays?
Kir21 block: 0.44; CHT allo act: inactive; CHT block: inactive; CHT activ conf: 14*; HEK293 MP dye: inactive

How did COc1ccc(CNC(=O)C(c2cccs2)N(Cc2ccco2)C(=O)Cc2cccs2)cc1 (configuration not stated) do in these assays?
Kir21 block: -1.4; CHT allo act: 6.6*; CHT block: inactive; H9c2 TAG inh: 7; CHT activ conf: 26*; HEK293 MP dye: inactive

What do the screens show for `Cc1ccc(CNC(=O)C(=O)NCCC2CCCCN2S(=O)(=O)c2ccccc2)cc1` (configuration not stated)?
Kir21 block: 1.7; CHT allo act: 8.5*; CHT block: inactive; H9c2 TAG inh: -9; CHT activ conf: 10; HEK293 MP dye: inactive

Results for Cc1cc(C)nc(NC(=O)c2cnc3sccn3c2=O)n1 ?
Kir21 block: 0; CHT allo act: 9.1*; CHT block: inactive; H9c2 TAG inh: -6; CHT activ conf: 52*; HEK293 MP dye: -51*

What do the screens show for `CCN1CCN(c2ccccc2NC(=O)C(C)Oc2ccc(C(C)=O)cc2)CC1` (configuration not stated)?
H9c2 TAG inh: -1

How did Cc1ccc(-c2nc3cnccn3c2Nc2ccc3c(c2)OCO3)cc1 do in these assays?
Kir21 block: -2.4; CHT allo act: inactive; CHT block: inactive; H9c2 TAG inh: 0

Results for O=C(CSCc1ccccc1Br)NC1CC1 ?
Kir21 block: 0.74; CHT allo act: inactive; CHT block: inactive

What do the screens show for `CCOC(=O)N1CCN(C(=O)c2ccc3c(c2)N(CC)CCS3)CC1`?
Kir21 block: 0; CHT allo act: inactive; CHT block: inactive; H9c2 TAG inh: 7

What do the screens show for `CCC(CC)C(=O)N(C)c1c(C)nc2c(OCC3CCCCC3)cccn12`?
H9c2 TAG inh: 11

Results for Clc1ccc(CSc2ncccn2)cc1 ?
Kir21 block: 0.96; CHT allo act: inactive; CHT block: inactive

How did CN(C)CCNC(=O)c1onc(CSc2ccncc2)c1C(=O)NCCN(C)C do in these assays?
Kir21 block: -0.2; CHT allo act: inactive; CHT block: inactive; H9c2 TAG inh: 11; CHT activ conf: 50*; HEK293 MP dye: -58*

What do the screens show for `C=CCN(c1ccccc1)S(=O)(=O)c1cccc(C(=O)Oc2ccc3c(C)cc(=O)oc3c2)c1`?
Kir21 block: 0.01; CHT allo act: inactive; CHT block: inactive

How did Cc1cc(/C=N/NC(=O)c2cccc(F)c2)c(C)n1-c1ccccc1 do in these assays?
Kir21 block: -1.2; CHT allo act: inactive; CHT block: inactive; H9c2 TAG inh: -2

What do the screens show for `COC(=O)c1cnn(-c2ccccc2)c1-n1cccc1C=O`?
Kir21 block: -1; CHT allo act: inactive; CHT block: inactive; H9c2 TAG inh: 20

What do the screens show for `Cc1cccc(Cn2c(SCCN3CCCCC3)nc3c2c(=O)[nH]c(=O)n3C)c1`?
Kir21 block: 0.46; CHT allo act: 9*; CHT block: inactive; H9c2 TAG inh: 35; CHT activ conf: 61*; HEK293 MP dye: -62*

What do the screens show for `CCOC(=O)c1c(NC(=O)Cc2ccccc2)sc2c1CCN(CC)C2`?
Kir21 block: -0.04; CHT allo act: inactive; CHT block: inactive; H9c2 TAG inh: 10; CHT activ conf: 34*; HEK293 MP dye: -35*

How did C/C(=N\NC(=O)c1c(C)nc2ccccn12)c1ccco1 do in these assays?
Kir21 block: -0.8; CHT allo act: 10*; CHT block: inactive; CHT activ conf: 15*; HEK293 MP dye: inactive

What do the screens show for `COC(=O)c1ccc(Cn2nnc3c(=O)[nH]c(C4CCCN(S(=O)(=O)c5cccc(Cl)c5)C4)nc32)cc1` (configuration not stated)?
Kir21 block: -1.7; CHT allo act: inactive; CHT block: inactive

Results for Cc1cc2nc3ccc(N(C)C)cc3nc2cc1N ?
Kir21 block: -3.1; CHT allo act: inactive; CHT block: inactive; H9c2 TAG inh: -45; CHT activ conf: 30*; HEK293 MP dye: -24*

How did O=C1CC(N2CCN(c3ccccc3)CC2)C(=O)N1c1ccc2c(c1)OCO2 (configuration not stated) do in these assays?
Kir21 block: 0.75; CHT allo act: inactive; CHT block: inactive; H9c2 TAG inh: 6

Results for Cc1ccc(N/N=C(\C#N)C(N)=S)c(C)c1 ?
Kir21 block: -2.2; CHT allo act: inactive; CHT block: inactive; H9c2 TAG inh: 1

What do the screens show for `C=CCn1c(SCC(=O)c2ccc(O)c(O)c2)nnc1-c1cccc(Cl)c1`?
H9c2 TAG inh: -11

Results for Cc1cc(Cl)ccc1OC(C)C(=O)NCCc1ccc2c(c1)OCCO2 (configuration not stated) ?
Kir21 block: -3.9; CHT allo act: inactive; CHT block: inactive; CHT activ conf: 9; HEK293 MP dye: inactive

How did COc1ccc2c(c1)c(C(=O)CN1CCC3(CC1)OCCO3)c(C)n2C do in these assays?
Kir21 block: 2.5; CHT allo act: 6.4*; CHT block: inactive; H9c2 TAG inh: -12; CHT activ conf: 15*; HEK293 MP dye: -41*

How did CCN(CC)CCNc1ccnc2cc(Cl)ccc12 do in these assays?
Kir21 block: 0.87; CHT allo act: 7.4*; CHT block: inactive; CHT activ conf: 51*; HEK293 MP dye: -84*

What do the screens show for `COc1ccc(C(=O)NCC(=O)N/N=C(\C)Cc2ccccc2)cc1`?
Kir21 block: 0.27; CHT allo act: inactive; CHT block: inactive

How did CCOc1ccc(S(=O)(=O)N2CCCCC2)cc1NC(=O)C1CSC2(C)CCC(=O)N12 (configuration not stated) do in these assays?
Kir21 block: -0.32; CHT allo act: inactive; CHT block: inactive; H9c2 TAG inh: -3; CHT activ conf: 26*; HEK293 MP dye: inactive

Results for CCc1nc2ccc(C(=O)N(CC)CCN(C)C)cn2c1N(C=O)CCC(C)C ?
H9c2 TAG inh: 12

What do the screens show for `Cc1cccc2nc(CSC(=N)N)c(Br)n12`?
Kir21 block: -0.92; CHT allo act: inactive; CHT block: inactive; CHT activ conf: 28*; HEK293 MP dye: -38*

What do the screens show for `Cn1c(C(=O)O)ccc1S(=O)(=O)N1CCCCCC1`?
Kir21 block: 0.2; CHT allo act: inactive; CHT block: inactive; H9c2 TAG inh: 1
